This is part of a sample that, as a whole, favours compounds with a hit. Of some 79,000 tested, about 15% had one in any assay. Cut-off read from the data, not from the text of the source: active = growth inhibition above about 70%; inactive = the rest.
What was measured:
[1] = NCI Yeast Anticancer Drug Screen. Data for the rad50 strain (AID 155);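 note: 0% = growth of vehicle-only cultures of the same strain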; details: S. cerevisiae rad50 strain growth inhibition; at 50.0 µM; stronger effect = higher value
Outline: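 Genetically altered yeast (DNA repair pathway); compound treatment; growth inhibition vs vehicle ctrl.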

[2] = NCI Yeast Anticancer Drug Screen. Data for the mec2-1 strain (AID 157); details: S. cerevisiae mec2-1 strain, at 50.0 µM, stronger effect = higher value
Outline: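 Each compound was tested on mec2-1 yeast, a strain altered in DNA damage repair or cell cycle control. Growth inhibition is reported relative to vehicle.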

[3] = NCI Yeast Anticancer Drug Screen. Data for the mlh1 rad18 strain (AID 175); details: S. cerevisiae mlh1 rad18 strain growth inhibition; at 50.0 µM; stronger effect = higher value
Outline: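 Inhibition values reflect reduced growth of mutant yeast versus vehicle-treated controls following compound exposure; the mutations affect DNA damage repair.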

[4] = NCI Yeast Anticancer Drug Screen. Data for the sgs1 mgt1 strain (AID 161);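 note: 0% = growth of cultures given vehicle only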; details: S. cerevisiae sgs1 mgt1 strain, at 50.0 µM, stronger effect = higher value
Outline: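 Genetically altered yeast, compound exposure, growth inhibition relative to vehicle.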

[5] = NCI Yeast Anticancer Drug Screen. Data for the cln2 rad14 strain (AID 165);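 note: 0% = growth equal to vehicle treated cultures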; details: S. cerevisiae cln2 rad14 strain, at 50.0 µM, stronger effect = higher value
Outline: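 Test compounds were added to cln2 rad14 yeast cultures; inhibition of growth was then determined by comparison with vehicle treatment.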

[6] = NCI Yeast Anticancer Drug Screen. Data for the bub3 strain (AID 167); details: S. cerevisiae bub3 mutant strain, at 50.0 µM, stronger effect = higher value
Outline: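 Yeast carrying a defined mutation is treated with each compound, and growth is compared with that of vehicle-exposed cells to give inhibition.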

Measured: growth inhibition

N#C/C(=C1C=C(Br)/C(=N\O)C=C\1Cl)c1ccc(Cl)cc1
inactive: [1] 30.9% | [2] 4.55% | [3] 27.7%

O=C(O)C1(c2ccc(Cl)cc2)CCCC1
inactive: [1] 12.1% | [2] 8.75% | [3] 60.6%

Nc1cc(S(=O)(=O)c2ccc(O)c(N)c2)ccc1O
inactive: [1] 5.1% | [2] -0.85% | [3] 9.05%

CCCCCCCCCCCCCCCc1cc(=S)n(C)c2ccc(C)cc12
inactive: [1] 25.1% | [2] -13.5% | [3] 16.1%

CCOc1ccc(N=c2ssc(SC)c2-c2ccccc2)cc1
inactive: [1] 3.4% | [2] -10.8% | [3] 20.5%

CCOC(=O)C(C#N)N=Nc1ccccc1 (stereo unspecified)
inactive: [1] 10.2% | [2] -7% | [3] 10.2%

Fc1ccccc1Nc1n[nH]c(=S)s1
inactive: [1] 55.9% | [2] 56.7% | [3] 38.8%

Cc1ccc(-c2nc3cc(Cl)ccc3c(=O)o2)cc1
inactive: [1] 14.6% | [2] -11.3% | [3] 6.3%

O=[N+]([O-])c1ccc2nc3c4ccccc4c4ccccc4c3nc2c1
inactive: [1] 53.1% | [2] -1.1% | [3] 3.65%

CCOC(=O)C(=Cc1c[nH]c2ccc(Br)cc12)C(=O)OCC
inactive: [1] -17.5% | [2] -22.9% | [3] -5.15%

O=C1Nc2ccccc2CCc2ccccc21
inactive: [1] -18.1% | [2] -34.3% | [3] -7.2%

O=C1c2ccccc2C(=O)N1CNc1ccc(Cl)cn1
inactive: [1] -18.9% | [2] -43.9% | [3] -24.6%

Nc1ccccc1SC1CC(=O)N(c2ccccc2Cl)C1=O (stereo unspecified)
inactive: [1] -18.4% | [2] -33.1% | [3] -6.5%

O=C1Nc2ccccc2/C1=N/N=C/c1cc(Cl)cc(Cl)c1O
inactive: [1] 32.7% | [2] 9.4% | [3] 20.1%

N#C/C(=C1C=C/C(=N/O)C(Br)=C/1)c1ccccc1
inactive: [1] 50.1% | [2] 13.2% | [3] 22%

CCOC(=O)c1c(C)nc(C)c(C(=O)OCC)c1-c1cccc([N+](=O)[O-])c1
inactive: [1] 29.1% | [2] 2.35% | [3] 25.9%

COc1ccccc1Oc1ccc(N=Cc2ccc(C)cc2)cc1
inactive: [1] -16.4% | [2] -25.3% | [3] 5.3%

CC1CC(C)(C)N=C(Cc2ccccc2)O1 (stereo unspecified)
inactive: [1] -26.6% | [2] -11.6% | [3] 2.05%

COc1cc(-c2cc(=O)c3c(O)cc(O)cc3o2)cc(OC)c1OC
inactive: [1] -8.15% | [2] -10.7% | [3] 40%

O=C(N/N=C/c1ccc2c(c1)CCC2)c1cc2ccccc2cc1O
inactive: [1] 2.55% | [2] -8.15% | [3] 7.2%

COc1cc(/C=N/n2cnnc2)cc(OC)c1OC
inactive: [1] -8.35% | [2] 5.45% | [3] -13.7%

Cc1cc(Cl)ccc1NCN1C(=O)c2ccccc2C1=O
inactive: [1] -6.8% | [2] -8.9% | [3] 15.8%

CCCCCCC(=O)C(CCCC)(C(=O)OCC)C(=O)OCC
inactive: [1] 0.4% | [2] -9.4% | [3] 7.35%

CC(C)Oc1ccc(C(=O)NS(=O)(=O)c2ccc(N)cc2)cc1
inactive: [1] -25% | [2] -32.5% | [3] -8.4%

O=C(OCC1OC(Oc2ccccc2CO)C(O)C(O)C1O)c1ccccc1 (stereo unspecified)
inactive: [1] -2.1% | [2] 1.45% | [3] 0.45%

O=C1OC(c2ccc(Cl)cc2)=N/C1=C\c1ccccc1
inactive: [1] -4.85% | [2] -5.5% | [3] -6.65%

CCn1c(C)[n+](CC)c2ccc(C(F)(F)F)cc21
inactive: [1] -6.4% | [2] -10.7% | [3] 14.9%

O=[N+]([O-])c1cc([N+](=O)[O-])c2nc3ccccn3c2c1
inactive: [1] -1.85% | [2] -43.9% | [3] -11.7%

Cc1cc(CSC(=N)N)c(C)cc1CSC(=N)N
inactive: [1] -12.1% | [2] -39.6% | [3] -7.5%

CCCCCCCCCOCC(O)COc1ccccc1[N+](=O)[O-] (stereo unspecified)
inactive: [1] -9.2% | [2] -15.9% | [3] -5.5%

COc1ccc(-c2cc(=O)c3c(O)cc(C)cc3o2)cc1OC
inactive: [1] -23.9% | [2] -25.6% | [3] -21.6%

COC(CN(C)CC(OC)OC)OC
inactive: [1] -8.75% | [2] -20.9% | [3] -11.8%

CCCCCCC(C/C=C\CCCCCCCC(=O)OC)OC(C)=O (stereo unspecified)
inactive: [1] -10.2% | [2] -16.7% | [3] -4.5%

CCN(CC)C(C(=O)Nc1ccccc1)C(=O)Nc1ccccc1
inactive: [1] 3.7% | [2] 2.8% | [3] -4.9%

Cc1cccc(-c2nc3cc(Cl)ccc3c(=O)o2)c1
inactive: [1] -10.8% | [2] -13.6% | [3] 6.6%

CCOc1ccc(Br)cc1C=O
inactive: [1] 54.2% | [2] 17.4% | [3] 45.1%

Cc1ccc(/C=N/N2C(=O)c3ccccc3C2=O)cc1
inactive: [1] -28.9% | [2] -43.1% | [3] -37.9%

CCOc1ccc(NC(=S)NC2CCCCCCCCCCC2)cc1
inactive: [1] 15.7% | [2] 10.1% | [3] 32.9%

O=C(O)c1ccccc1C(=O)NNC(=O)c1ccccc1C(=O)O
inactive: [1] 4.65% | [2] -5.3% | [3] -13.6%

O=C(Cc1nc2ccccc2[nH]c1=O)N/N=C/c1ccc2c(c1)CCC2
inactive: [1] -30.2% | [2] -28.6% | [3] -37.4%

O=c1oc(-c2ccc(Cl)cc2)nc2cc(Cl)ccc12
inactive: [1] -20.6% | [2] -14.7% | [3] -20.8%

N#CCC(=O)OCCCCOC(=O)CC#N
inactive: [1] -8.3% | [2] -22.3% | [3] 15.4%

OC1CCC2CN3CCc4c([nH]c5ccccc45)C3CC2C1 (stereo unspecified)
inactive: [1] 23.6% | [2] -9.5% | [3] 27.8%

Nc1n[nH]c(=S)n1-c1ccc(Cl)cc1
inactive: [1] -14.3% | [2] -29.6% | [3] -13%

O=C(O)C1=C(C2CCCCC2)C(=O)c2ccccc21
inactive: [1] 7.75% | [2] -15.8% | [3] 20.9%

N#CC1(c2ccc(Cl)cc2)CCCC1
inactive: [1] -15.3% | [2] -44% | [3] -14.8%

COc1cc(/C=N/N2CCCCC2)cc(OC)c1OC
inactive: [1] -19% | [2] -16.6% | [3] -21.8%

N/C(Cc1ccc(N)cc1)=N\O
inactive: [1] -17.4% | [2] -13.6% | [3] -13.8%

CCOC(=O)CC(=O)c1ccc(C)cc1
inactive: [1] -13.6% | [2] -3.45% | [3] 9.75%

COc1cc(OC)cc(C(=O)Cl)c1
inactive: [1] -24.4% | [2] -40% | [3] -16.1%

CS(=O)(=O)c1ccc(NN)c([N+](=O)[O-])c1 (tested in a mixture with another compound)
inactive: [1] -25.7% | [2] -46.8% | [3] -39.1%

CCOc1ccc(Br)cc1/C=C1\N=C(c2ccccc2)OC1=O
inactive: [1] -2.25% | [2] -12.2% | [3] 1.7%

C(=N\n1cnnc1)/c1ccc2c(c1)CCC2
inactive: [1] -21.6% | [2] -34.5% | [3] -20.4%

COc1cc(/C=C2\CN(C)C(=O)C2=O)ccc1O
inactive: [1] -11.7% | [2] -27.2% | [3] -12.2%

Cc1n[nH]c(=O)n(/N=C\c2c[nH]c3ccccc23)c1=O
inactive: [1] 0.2% | [3] -1.55%

O=c1c2ccccc2nc(-c2ccccc2)n1/N=C/c1ccccc1[N+](=O)[O-]
inactive: [1] 18.2% | [4] 26.8% | [5] 8.35% | [6] 18.4% | [3] -56.2%

CC(=O)[C-](C(C)=O)c1ccccc1.CC(=O)[C-](C(C)=O)c1ccccc1.CC(=O)[C-](C(C)=O)c1ccccc1.[Cl-].[Zr+4]
inactive: [1] 27.4% | [4] 0.35% | [6] 14.8% | [3] 1.65%

N#[N+]c1ccc2c(S(=O)(=O)O)cccc2c1O
inactive: [1] -17.9% | [2] -16.2% | [3] -25.7%

COC(=O)C1=CO[C@@H](OC2OC(CO)C(O)C(O)C2O)[C@H]2[C@@H](C)[C@@H](O)[C@@H](O)[C@@H]12 (stereo partly specified)
inactive: [1] -5.15% | [4] -0.75% | [5] 2.4% | [6] -5.9% | [3] -57.7%

CS(=O)(=O)c1ccc(NN)c(S(C)(=O)=O)c1
inactive: [1] -9.4% | [2] -10.3% | [3] 11.8%

C=CN1C(=O)N(C=C)C(C)(CC(C)C)C1=O (stereo unspecified)
inactive: [1] 3.6% | [3] 15.8%

NC(=O)CC1OC(=O)Cc2cc3c(c(O)c21)C(=O)c1c(O)cccc1C3=O (stereo unspecified)
inactive: [1] 1.05% | [4] 22.4% | [5] 27.7% | [6] 16.5% | [3] -28.6%

CC1=NOC(=O)C1C(C)(C)C1C(=O)ON=C1C (stereo unspecified)
inactive: [1] 8.25% | [3] -18.4%

COc1ccc(/C=C/C(=O)c2ccc(Cl)cc2)c(OC)c1
inactive: [1] 20.5% | [2] -11.9% | [3] 8.75%
